For one assay, the system named is CRL-7250. Nature of the assay: qHTS assay to identify novel small-molecules to repurpose for Merkel cell carcinoma treatment (AID 1296009). The settings on record: MCC and control cell lines, CellTiter-Glo viability, 72 h; at 44.8 µM (top of the series) unless noted. In a few lines:
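Cells were treated for 72 hr at 37 degree celsius with compounds in 8- or 11-point dose response. Viability was read by CellTiter-Glo luminescence, normalized to no-cell (cytotoxicity) and DMSO controls.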
On the technique in general: In qHTS, concentration-response curves come from the screen itself.

In a further assay the test system is JCK. The experiment in a line: qHTS profiling for inhibitors of Plasmodium falciparum proliferation (AID 504749). Further: potency means the concentration at half of the fitted maximal effect. The following applies: P. falciparum in erythrocytes, SYBR Green DNA, 72 h; series mostly up to 28.7 µM. Put shortly:
(§1)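 P. falciparum-infected erythrocytes (0.3% parasitemia, 2.5% hematocrit) incubated with compound 72 h at 37 C, 5% CO2. Parasite DNA detected by SYBR Green after lysis, overnight at room temperature; normalised to 0.29 uM artemisinin and DMSO.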

For a further assay, the system named is P93_24. The assay is described as above. The settings on record: P. falciparum in erythrocytes, SYBR Green DNA, 72 h; series mostly up to 28.7 µM. Put shortly: as §1
The next assay deals with W2. Described as above. The settings on record: P. falciparum in erythrocytes, SYBR Green DNA, 72 h; series mostly up to 28.7 µM. In a few lines: as §1
The subject of another assay is KB-3-1. The experiment in a line: Cytotoxic Profiling of Annotated Libraries Using Quantitative High-Throughput Screening (AID 1296008). The following applies: Five cell lines viability, CellTiter-Glo ATP luminescence, 48-72 h; max response: stronger effect = lower value. In a few lines:
(§2)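 Cells exposed to compounds for 48 or 72 hr at 37 degrees Celsius. Viability read as ATP-coupled luminescence with CellTiter-Glo after 10 min at room temperature.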
(In general: In ATP-based viability assays light output follows the ATP content of the culture.)

The next assay has as its system ICS. The experiment in a line: qHTS profiling for inhibitors of Plasmodium falciparum proliferation (AID 504749). Further: potency means the concentration at half of the fitted maximal effect. The settings on record: P. falciparum in erythrocytes, SYBR Green DNA, 72 h; series mostly up to 28.7 µM. Put shortly:
as §1

The next assay has as its system PC15. The description is as above. The settings on record: P. falciparum in erythrocytes, SYBR Green DNA, 72 h; series mostly up to 28.7 µM. In a few lines: as §1
The test system of another assay is PC26. Described as above. The following applies: P. falciparum in erythrocytes, SYBR Green DNA, 72 h; series mostly up to 28.7 µM. In a few lines:
as §1

The next assay relates to PC49. The description is as above. The settings on record: P. falciparum in erythrocytes, SYBR Green DNA, 72 h; series mostly up to 28.7 µM. Put shortly: as §1
For the next assay, the system named is TAB109. The description is as above. The following applies: P. falciparum in erythrocytes, SYBR Green DNA, 72 h; series mostly up to 28.7 µM. In a few lines: as §1
A further assay has as its system HaCat. Nature of the assay: Cytotoxic Profiling of Annotated Libraries Using Quantitative High-Throughput Screening (AID 1296008). The following applies: Five cell lines viability, CellTiter-Glo ATP luminescence, 48-72 h; max response: stronger effect = lower value. Put shortly:
as §2

A further assay has as its system NIH3T3. The assay is described as above. The following applies: Five cell lines viability, CellTiter-Glo ATP luminescence, 48-72 h; max response: stronger effect = lower value. Put shortly:
as §2

SMILES strings stand for the structures. Results filed as inconclusive are left out. Where a call stands in place of a potency, no number is given. Values without a mark were called inactive. Calls of active or inactive are those of the source. The call rests on the fitted dose curve; in most records, active means well fitted inhibition curve with a large enough effect; inconclusive means small, poorly fitted or top-dose-only effect; inactive means flat fitted curve, though single readings scatter.
Further: nearly all actives have a fitted effect of over 60% in size.

For `Cc1cccc(N(C)C(=S)Oc2ccc3ccccc3c2)c1`, in the assay with CRL-7250, the outcome was inactive.

As for `Clc1ccc(C(Cn2ccnc2)OCc2c(Cl)cccc2Cl)c(Cl)c1` (stereo not given), the call in the assay on CRL-7250 was inactive.

Regarding `N/C(=N\N=C\c1ccc(Cl)cc1)N/N=C/c1ccc(Cl)cc1`, the call with CRL-7250 was inactive.

Regarding `Clc1ccc(C(Cn2ccnc2)OCc2ccsc2Cl)c(Cl)c1` (stereo not given), in the assay with CRL-7250, the outcome was inactive.

On to `O=C1NCN(c2ccccc2)C12CCN(CCCOc1ccc(F)cc1)CC2`, for which the Potency entry in the assay with JCK was “inactive”. Also, the Potency with P93_24 was 8.91 µM (active); with W2, 5.36 µM (active). Moreover, in the assay with KB-3-1, the max response was 25%.

Regarding `C#C[C@]1(O)CC[C@H]2[C@@H]3CCC4=CC(=O)CCC4=C3C=C[C@@]21CC`, the Potency with ICS was 8.91 µM (active); in the assay with PC15 it was 6.31 µM (active); in the assay with PC26 it was 6.01 µM (active); in the assay on PC49, 8.91 µM (active); in the assay with TAB109, 12.6 µM (active); with W2, 7.57 µM (active). Moreover, the Potency entry with JCK was “inactive”. Moreover, the molecule was classed as inactive in the assay on HaCat. For the same molecule, the max response in the assay with NIH3T3 was -4.44%.

As for `CCCc1ncc(C[n+]2ccccc2C)c(N)n1`, the molecule was called inactive in the assay on CRL-7250.

`CC(C)OC(=O)C(C(=O)OC(C)C)=C1SC=CS1`: the molecule was called inactive in the assay with CRL-7250.

With `CN(C)[C@@H](CCOc1cccc2ccccc12)c1ccccc1`, the outcome with CRL-7250 was inactive.

For `CCC(=O)O[C@]1(C(=O)CCl)[C@@H](C)C[C@H]2[C@@H]3CCC4=CC(=O)C=C[C@]4(C)[C@@]3(F)[C@@H](O)C[C@@]21C`, the outcome in the assay with CRL-7250 was inactive.

With `OC(CCN1CCCCC1)(c1ccccc1)C1CC2C=CC1C2` (stereo not given), the call in the assay on CRL-7250 was inactive.

For the molecule `Cc1[nH]c(=O)c(C#N)cc1-c1ccc2nccn2c1`, the outcome in the assay on CRL-7250 was inactive.

As to `CCN(CC)C(=O)N1CCN(C)CC1`, the outcome in the assay on CRL-7250 was inactive.

For the molecule `Cc1cccc(C)c1NC(=O)C(C)N` (stereo not given), in the assay on CRL-7250, the molecule was called inactive.

On to `C[C@H]1C[C@H]2[C@@H]3CCC4=CC(=O)C=C[C@]4(C)[C@@]3(Cl)[C@@H](O)C[C@]2(C)[C@@]1(O)C(=O)CO`, for which the call in the assay with CRL-7250 was inactive.

On to `Clc1ccc(Cn2c(CN3CCCC3)nc3ccccc32)cc1`, for which the result in the assay on CRL-7250 was inactive.

`CC(=O)N1C[C@H](O)C[C@H]1C(=O)O`: in the assay with CRL-7250, the outcome was inactive.

With `CCCc1cc(C(N)=S)ccn1`, the result in the assay on CRL-7250 was inactive.

On to `CCOc1ccccc1C(N)=O`, for which the molecule was classed as inactive in the assay with CRL-7250.

In the case of `Cc1c(N)cccc1C(F)(F)F`, the outcome with CRL-7250 was inactive.

Take `CCOc1cc(N)c(Cl)cc1C(=O)NCC1CN(Cc2ccc(F)cc2)CCO1` (stereo not given): the result in the assay with CRL-7250 was inactive.

Turning to `CC(=O)OCC(=O)Nc1cc(C#N)cc(NC(=O)COC(C)=O)c1Cl`, in the assay with CRL-7250, the molecule was classed as inactive.

For `CCC(=O)O[C@]1(C(=O)COC)[C@@H](C)C[C@H]2[C@@H]3CCC4=CC(=O)C=C[C@]4(C)C3(F)[C@@H](O)C[C@@]21C` (stereo not given in full), in the assay on CRL-7250, the call was inactive.

As for `CC(=O)[C@H]1CC[C@H]2[C@@H]3CC=C4C[C@@H](O)CC[C@]4(C)[C@H]3CC[C@]12C`, the call with CRL-7250 was inactive.

On to `Cc1cc(O)c(C)c(C)c1O`, for which the molecule was called inactive in the assay on CRL-7250.

Take `COc1ccccc1N1CCN(CCCNc2cc(=O)n(C)c(=O)n2C)CC1`: in the assay with CRL-7250, the outcome was inactive.

Turning to `Cc1nnc(C(=O)NC(C)(C)c2nc(C(=O)NCc3ccc(F)cc3)c(O)c(=O)n2C)o1`, the molecule was called inactive in the assay with CRL-7250.

Consider `CC1CCc2cc(F)cc3c(=O)c(C(=O)O)cn1c23` (stereo not given), for which the result in the assay with CRL-7250 was inactive.

For the molecule `O=C(Nc1ccc(C(=O)O)c(O)c1)c1ccccc1`, in the assay on CRL-7250, the molecule was called inactive.

Turning to `Cc1c(N(C)C)c(=O)n(-c2ccccc2)n1C`, the result in the assay on CRL-7250 was inactive.

As to `CCC(CN)=C(c1ccccc1)c1ccccc1`, in the assay with CRL-7250, the call was inactive.

On to `Cl/C(=C\n1cncn1)c1ccc(Cl)cc1Cl`, for which the call with CRL-7250 was inactive.

As to `C=C1C(=C/C=C2\CCC[C@]3(C)[C@@H]([C@H](C)/C=C/[C@@H](O)C4CC4)CC[C@@H]23)C[C@@H](O)C[C@@H]1O`, the result with CRL-7250 was inactive.

For the molecule `CN1CCC(OC(c2ccccc2)c2ccccc2)CC1`, the outcome in the assay on CRL-7250 was inactive.

As to `CCCCOc1cc(C(=O)OCCN(CC)CC)ccc1N`, in the assay with CRL-7250, the result was inactive.

As to `C[C@]12CC[C@@H]3c4ccc(O)cc4CC[C@H]3[C@@H]1CCC2=O`, the call in the assay with CRL-7250 was inactive.

In the case of `CC(=O)[C@@]1(O)CC[C@H]2[C@@H]3CCC4=CC(=O)CC[C@]4(C)[C@H]3CC[C@@]21C`, the result with CRL-7250 was inactive.

Regarding `Cc1nc2sccn2c(=O)c1CCN1CCC(=C(c2ccc(F)cc2)c2ccc(F)cc2)CC1`, in the assay with CRL-7250, the molecule was called inactive.

Regarding `O=C(O)C1CCC1`, the molecule was called inactive in the assay on CRL-7250.

In the case of `CN1[C@@H]2CC[C@H]1CC(OC(=O)c1c[nH]c3ccccc13)C2` (stereo not given in full), in the assay on CRL-7250, the outcome was inactive.

With `O=C(OCC(O)CO)c1ccccc1Nc1ccnc2cc(Cl)ccc12` (stereo not given), the outcome in the assay with CRL-7250 was inactive.

Consider `c1ccc2c(c1)CCc1ccccc1N2`, for which the call in the assay on CRL-7250 was inactive.

Take `O=C(O)CCC(=O)c1ccc(-c2ccccc2)cc1`: the molecule was classed as inactive in the assay with CRL-7250.

Turning to `CCN1CCCC(OC(=O)C(c2ccccc2)c2ccccc2)C1` (stereo not given), in the assay with CRL-7250, the molecule was called inactive.

On to `Cc1cc(C(C)(C)C)c(O)c(C)c1CC1=NCCN1`, for which, in the assay with CRL-7250, the result was inactive.

Turning to `O=c1ccc2ccccc2o1`, the call in the assay with CRL-7250 was inactive.

Regarding `N#Cc1cc(NC(=O)C(=O)O)c(Cl)c(NC(=O)C(=O)O)c1`, the result with CRL-7250 was inactive.

Take `Cc1c(Cl)cccc1Nc1ccccc1C(=O)O`: the call in the assay on CRL-7250 was inactive.

Regarding `C1CCN2C[C@@H]3C[C@@H](CN4CCCC[C@@H]34)[C@H]2C1`, the result with CRL-7250 was inactive.

The values above are taken from PubChem BioAssay (NCATS).
